Data from PubChem BioAssay (NCI).
The panel holds about 83,000 compounds, 20% with a hit somewhere; the sample as a whole holds those more often.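 Results are percent growth after 48 hours of single-concentration exposure. 100 means growth as in untreated cells, lower positive values show inhibition; negative values down to -100 show cell death.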 Unmarked numbers belong to inactive results. Active and inactive are the calls of the source. How the source made its calls: active means growth percent below 10; inactive means the rest.

Legend:
Experiment in all cases: NCI-60 one-dose screen, 48 h (100 = growth as untreated, 0 = no growth, -100 = all killed)
Conditions in all cases: 10 µM unless noted
[1] = tested on: T-47D breast
[2] = tested on: BT-549 breast
[3] = tested on: MDA-MB-435 melanoma
[4] = tested on: SW-620 colon
[5] = tested on: MCF7 breast
[6] = tested on: HCT-116 colon
[7] = tested on: HCC-2998 colon
[8] = tested on: KM12 colon

| SMILES | growth [1] | growth [2] | growth [3] | growth [4] | growth [5] | growth [6] | growth [7] | growth [8] |
| --- | --- | --- | --- | --- | --- | --- | --- | --- |
| Cc1ccc(Cc2cnc(NC(=O)/C=C/c3ccc(C)o3)s2)cc1 | 35.5% | 72.3% | -52.5% (active) | 22.7% | 12.3% | 27.7% | 65.2% | 16.5% |
| Cc1ccc(OCCOCCOCCOc2ccc(C)n(O)c2=S)c(=S)n1O | 14% | 50.4% | 56.3% | 24.5% | 20.3% | 9.46% (active) | 57.9% | 30.8% |
| CN(C)c1ccc(/C=N\NC(=O)c2ccc3nc(-c4ccc(Cl)cc4)[nH]c3c2)cc1 | 59.4% | 106% | 93.9% | 46.3% | 17.4% | 48.6% | 79% | 64.9% |
| COc1cc2c(c(OC)c1OC)C(=O)CC(c1cccc(C(=O)Nc3ccccc3Br)c1)O2 (centres undefined) | 55.4% | 78.8% | 83.9% | 99.3% | 68.9% | 81.5% | 95% | 93.5% |
| COc1cc(/C=C2\C(=O)N(CCCOc3cc(O)c4c(=O)cc(-c5ccccc5)oc4c3)c3ccccc32)cc(OC)c1O | 44.6% | 49.7% | -35.1% (active) | 38.4% | 48.9% | 63.7% | 82.9% | 62.2% |
| O=C(C1=Cc2cc3ccccc3n2Cc2cnnn21)c1ccc(F)cc1 | 95% | 94.9% | 97.5% | 108% | 94% | 97.9% | 110% | 90.8% |
| N=C(N)c1ccc(-c2ccc(-c3ccccc3)o2)o1 | 32.8% | 64.6% | -32.9% (active) | 1.14% (active) | 20.6% | 19.4% | 46.9% | 16.6% |
| CCN(CC)CCOc1ccc(C(=O)/C=C\c2ccc(Cl)cc2Cl)cc1 | 29.9% | 31.6% | 27.3% | -55.1% (active) | -48.1% (active) | -90.2% (active) | 24.2% | -43.2% (active) |
| CCN(CC)CCOc1ccc(Nc2ncc3cc(-c4c(Cl)cccc4Cl)c(=O)n(CCOC)c3n2)cc1 | 29.4% | -15.1% (active) | 1.33% (active) | 7.96% (active) | 17.2% | -40.6% (active) | 9.52% (active) | 15.9% |
| Cn1c2ccccc2c2c3c(c4c5cc(Br)ccc5n(C)c4c21)C(=O)N(O)C3=O | -11.2% (active) | 41.2% | 22.8% | 18% | 10.7% | 4.46% (active) | 57.5% | 34.1% |
| CN(C)c1ccc([C@@H](C(=O)Nc2cccc([N+](=O)[O-])c2)N(C(=O)c2cc3ccccc3[nH]2)c2cccc([N+](=O)[O-])c2)cc1 | 84% | 95.4% | 108% | 98.7% | 89.6% | 90.4% | 107% | 103% |
| O=c1oc2c(cc1-c1ccccc1)c(=O)[nH]c1ccccc12 | 95.4% | 97.5% | 97.7% | 105% | 87.3% | 97.1% | 105% | 101% |
| S=c1ccnc[nH]1 | 125% | 106% | 113% | 108% | 107% | 96.8% | 104% | 109% |
| CCOC(=O)c1ccc[nH]1 | 93.3% | 77.5% | 105% | 113% | 92.6% | 94.5% | 88.1% | 108% |
| Nc1cc(-c2ccc(Cl)cc2)nn1-c1nnc(/C=C/c2ccco2)c(=O)[nH]1 | 62.7% | 72% | 62.8% | 49.3% | 45.9% | 41% | 48.5% | 56% |
| C=C(c1ccc(C(=O)O)c(F)c1)c1cc2c(cc1C)C(C)(C)CCC2(C)C | 78.5% | 91.7% | 89.3% | 97.6% | 62.1% | 79.5% | 89.9% | 69.2% |
| COCCn1cc(-c2csc(-c3c[nH]c4ccc(F)cc34)n2)c2cccnc21 | 2.36% (active) | 7.07% (active) | 5.02% (active) | 18.8% | 11.8% | 22.2% | 27.6% | 8.29% (active) |

| SMILES | growth [1] | growth [2] | growth [3] | growth [4] | growth [5] | growth [6] | growth [7] | growth [8] |
| --- | --- | --- | --- | --- | --- | --- | --- | --- |
| CN(C)CCC(CCN(C)C)(C(=O)O)c1ccccc1 | 104% | 96.5% | 106% | 110% | 94.1% | 104% | 101% | 102% |
| CCOC(=O)c1cn2ncnc(Oc3ccc(NC(=O)NC4CC4)c(Cl)c3)c2c1C | 71.9% | 96.1% | 96.4% | 97.1% | 90.5% | 95.1% | 101% | 102% |
| O=[N+]([O-])c1c(O)c(Cl)cc(Cl)c1Cl | 97.6% | 106% | 114% | 115% | 98.8% | 100% | 96.5% | 112% |
| N#CSc1c[nH]c2ccc(/C=C/C(=O)/C=C(O)/C=C/c3ccc4[nH]cc(SC#N)c4c3)cc12 | 19.4% | 15.7% | -2.07% (active) | 9.56% (active) | 10.5% | 9.39% (active) | 46.3% | 24.9% |
| CCOC(=O)C(CCN(C)C)c1ccccc1 (centres undefined) | 103% | 97.3% | 107% | 108% | 92.7% | 104% | 96.3% | 104% |
| O=C(/C=C/c1ccccc1)N(C1CCCCC1)C1CCCCC1 | 69.2% | 77.3% | 99% | 92.4% | 88.4% | 57.6% | 92.4% | 95.1% |
| O=S(=O)(Nc1cc(Sc2nc3ccccc3s2)c(O)c2ccccc12)c1ccc2ccccc2c1 | 79.5% | 105% | 95.4% | 108% | 81.7% | 90.6% | 109% | 92.6% |
| COc1nc(/C=C\Nc2ccc3c(c2)OCCOCCOCCOCCO3)nc(OC)n1 | 87.5% | 92.9% | 94.8% | 94% | 93% | 95.2% | 98.2% | 101% |
| O=C(NCCCCO)c1cncnc1Nc1ccc2c(ccn2Cc2cccc(F)c2)c1 | 83.3% | 88.6% | 92.1% | 105% | 96.8% | 91.5% | 93.4% | 97.4% |
| CCN(CC)C(=O)CC1=C(C)/C(=C/c2[nH]c(-c3ccc[nH]3)cc2OC)N=C1C | 33.4% | 21.4% | 17.2% | 15.2% | 19.3% | 1.94% (active) | 30.4% | 13.9% |
| CC(C)NS(=O)(=O)/N=C1\NC(=O)NC1=C(Cl)Cl | 79.7% | 104% | 94.3% | 103% | 82.7% | 102% | 110% | 85.4% |
| CCN(CC)CCN1C(=O)c2c(c3c4ccccc4[nH]c3c3ccc4ccccc4c23)C1=O | 48.7% | 84.5% | -84.8% (active) | 4.79% (active) | -50.8% (active) | 29.2% | 85.5% | -15.8% (active) |
| O=C(/C=C/c1cn(-c2ccccc2)nc1-c1ccccc1)CCC(=O)NO | 96.7% | 101% | 112% | 108% | 91.6% | 84% | 111% | 96.9% |
| Cc1nc2sc(C(=O)Nc3cccc(Cl)c3C)c(N)c2cc1C(=O)/C=C/c1ccccc1 | 21.2% | -35.7% (active) | -26.3% (active) | -21.8% (active) | 3% (active) | -35.6% (active) | -83.2% (active) | -16.7% (active) |
| N#Cc1c(-c2cccc(Cl)c2)cc(-c2cccnc2)[nH]c1=O | 87.3% | 72.5% | 2.97% (active) | 71.1% | 48.2% | 72.4% | 98.6% | 65.6% |
| CCOC(=O)C1=C(CC(O)c2ccc(OC)cc2OC)NC(=O)NC1c1ccccc1 (centres undefined) | 110% | 102% | 99.4% | 115% | 120% | 89.2% | 90.6% | 115% |
